Shown are actives, neighbours in structure and some others; about 2.3% of the full set was active somewhere.
CHO-K1 Ca PAM: nonselective calcium activators in parental CHO-K1 cells, primary screen, counter-screen for M1 PAM project, cell-based, Fluo-8 calcium fluorescence, full deck, 1536-well; ATP EC20; 0% at ATP EC20, 100% at ATP max; activation, % at 3 µM; 360,000 tested, 0.02% active; AID 602247, 2012;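 active = activation above the run cutoff, the mean activation of all test compounds plus 3 SD, cut at about 40% in these data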;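 note: peak over basal fluorescence ratio in a 140 s read after ATP addition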
CHO-K1 Ca antag: counter-screen for M1 antagonists: effect in parental CHO-K1 cells | ATP-induced calcium, Fluo-8 fluorescence | inhibition, % at 3 µM | 360,000 tested, 0.6% active | AID 602250;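 active = inhibition above a per-plate cutoff, the plate's mean sample inhibition plus 3 SD, cut at about 24% in these data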;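 note: 0% = DMSO plus EC80 ATP and 100% = DMSO alone without ATP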
M1 PAM: human M1 muscarinic receptor positive allosteric modulators, primary screen, CHO-K1 cells, Fluo-8 calcium fluorescence, 1536-well | 360,000 tested, 0.088% active | CHO-K1 hM1, ACh EC20; 0% = ACh EC20, 100% = maximal ACh | Muscarinic acetylcholine receptor M1 (Homo sapiens), P11229 | AID 588819, 2011 | activation, % at 3 µM; in the data active = activation above about 19%, passing the limit was not always enough
Target sequence (P11229 whole entry, looked up): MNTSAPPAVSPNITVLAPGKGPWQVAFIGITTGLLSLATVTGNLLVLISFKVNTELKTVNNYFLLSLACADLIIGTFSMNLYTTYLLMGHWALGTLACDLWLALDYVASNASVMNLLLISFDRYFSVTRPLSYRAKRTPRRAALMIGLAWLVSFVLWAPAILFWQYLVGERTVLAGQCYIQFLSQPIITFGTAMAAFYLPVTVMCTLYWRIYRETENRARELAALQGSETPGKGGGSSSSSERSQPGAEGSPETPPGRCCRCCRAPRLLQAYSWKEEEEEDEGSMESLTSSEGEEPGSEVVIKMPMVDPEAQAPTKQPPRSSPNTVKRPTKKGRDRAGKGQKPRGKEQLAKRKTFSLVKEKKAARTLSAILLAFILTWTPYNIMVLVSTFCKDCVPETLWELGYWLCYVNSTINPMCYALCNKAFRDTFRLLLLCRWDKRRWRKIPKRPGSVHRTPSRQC
CHRM1 agonist: human M1 muscarinic receptor agonists, primary screen, Fluo-8 calcium fluorescence, CHO-K1 cells, HTS; CHO-K1 hM1, agonist mode; 0% DMSO, 100% acetylcholine EC100; activation, % at 3 µM; 360,000 tested, 0.33% active;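 active = activation above the run's mean compound activation plus 3 SD, cut at about 16% in these data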;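 note: peak over basal fluorescence ratio within a 140 s kinetic read after compound addition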
CHRM1 antagonist: human M1 muscarinic receptor antagonists, primary screen, CHO-K1 cells, Fluo-8 calcium fluorescence, 1536-well. AID 588852, 2011. 360,000 tested, 1.3% active. inhibition, % at 3 µM. Muscarinic acetylcholine receptor M1 (Homo sapiens), P11229. CHO-K1 hM1, ACh EC80 antagonist;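 active = percent inhibition above its own plate's cutoff, namely the mean of that plate's compound wells plus 3 SD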;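 note: peak over basal fluorescence ratio during 140 s after agonist addition; 0% = ACh EC80 plus DMSO and 100% = DMSO alone without agonist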
CHO-K1 Ca ag: counter-screen for M1 agonists: effect in parental CHO-K1 cells | Fluo-8 calcium fluorescence; scaled to maximal ATP response, vehicle zero | activation, % at 3 µM | 360,000 tested, 0.48% active; in the data active = activation above about 15%;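 note: untransfected CHO-K1 host cells lacking M1 receptor as counterscreen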
* marks the source's active call; other numbers are inactive results.

For Cc1ccccc1S(=O)(=O)N1C[C@H]2CON(C)[C@H]2C[C@H]1c1cccc(-c2ccccc2)c1 the results were CHO-K1 Ca PAM 33.7, CHO-K1 Ca antag -17.3, M1 PAM 7.7, CHRM1 agonist -4.9, CHRM1 antagonist -19.7 and CHO-K1 Ca ag 1.3.
`c1ccc(Cc2noc(CN3CCN(C4CCc5ccccc5C4)CC3)n2)cc1` (stereo not drawn) gave CHO-K1 Ca PAM 3.5, CHO-K1 Ca antag -13.6, M1 PAM -26.6, CHRM1 agonist -7.8, CHRM1 antagonist 87.9* and CHO-K1 Ca ag 2.5.
Screening COc1ccc(-n2nc(C(=O)NCC(=O)NCCCN3CCC(C)CC3)c3ccccc3c2=O)cc1Cl returned CHO-K1 Ca PAM 14.0, CHO-K1 Ca antag -10.6, M1 PAM -7.2, CHRM1 agonist -10.6, CHRM1 antagonist 3.6 and CHO-K1 Ca ag -0.5.
Screening COC(=O)Nc1ccc(S(=O)(=O)N2CCCC(C(=O)N3CC(C)OC(C)C3)C2)cc1 (stereo not drawn) returned CHO-K1 Ca PAM 13.3, CHO-K1 Ca antag 1.0, M1 PAM 6.6, CHRM1 agonist -1.4, CHRM1 antagonist 6.1 and CHO-K1 Ca ag 15.5*.
Screening CCOc1ccc(S(=O)(=O)NCc2ccncc2)cc1 returned CHO-K1 Ca PAM -1.8, CHO-K1 Ca antag 15.1, M1 PAM -5.8, CHRM1 agonist 1.1, CHRM1 antagonist 17.0 and CHO-K1 Ca ag 7.0.
C=CCOc1c(Br)cc(/C=C2/C(=O)ON=C2C)cc1OC was read as CHO-K1 Ca PAM -9.4, CHO-K1 Ca antag -19.7, M1 PAM 9.3, CHRM1 agonist -1.9, CHRM1 antagonist -21.5 and CHO-K1 Ca ag -0.5.
For CCC1CCCCN1CCCNC(=O)CC1Oc2ccc(C)cc2NC1=O (stereo not drawn) the results were CHO-K1 Ca PAM -9.7, CHO-K1 Ca antag 21.4, M1 PAM -26.3, CHRM1 agonist -14.0, CHRM1 antagonist 41.3* and CHO-K1 Ca ag -0.2.
For C/C(=N\NC(=O)C(c1ccccc1)c1ccccc1)c1ccc(O)cc1 the results were CHO-K1 Ca PAM 19.9, CHO-K1 Ca antag -13.2, M1 PAM 31.4*, CHRM1 agonist 2.5, CHRM1 antagonist -38.8 and CHO-K1 Ca ag 0.5.
For O=C(Nc1c(F)cccc1F)c1cnc(N2CCN(c3ccccn3)CC2)c2ccccc12 the results were CHO-K1 Ca PAM -8.8, CHO-K1 Ca antag 29.6*, M1 PAM -5.4, CHRM1 agonist -0.6, CHRM1 antagonist 20.5 and CHO-K1 Ca ag 5.1.
`CCN(c1ccccc1)S(=O)(=O)c1cccc(C(=O)NCC(c2cccs2)N(C)C)c1` (stereo not drawn) gave CHO-K1 Ca PAM 20.3, CHO-K1 Ca antag -14.4, M1 PAM -24.2, CHRM1 agonist -5.3, CHRM1 antagonist 52.3* and CHO-K1 Ca ag 2.8.
Screening C=CCn1cnc2c(oc3ccccc32)c1=O returned CHO-K1 Ca PAM 2.8, CHO-K1 Ca antag 5.6, M1 PAM -1.2, CHRM1 agonist -9.4, CHRM1 antagonist -0.5 and CHO-K1 Ca ag -0.3.
For CC1CCC(C(C)C)C(OC(=O)CSc2nc(N)cc(=O)[nH]2)C1 (stereo not drawn) the results were CHO-K1 Ca PAM -8.3, CHO-K1 Ca antag -4.2, M1 PAM 2.3, CHRM1 agonist -0.4, CHRM1 antagonist 1.7 and CHO-K1 Ca ag 3.3.
Cc1cc(C)c[n+](CC(=O)c2cc3ccccc3oc2=O)c1 was read as CHO-K1 Ca PAM -4.5, CHO-K1 Ca antag 1.7, M1 PAM -21.7, CHRM1 agonist -6.9, CHRM1 antagonist 93.2* and CHO-K1 Ca ag -0.2.
`CCC1Oc2ccc(C)cc2N(CC(=O)N(Cc2ccc(C)o2)C2CC(C)(C)NC(C)(C)C2)C1=O` (stereo not drawn) gave CHO-K1 Ca PAM 15.8, CHO-K1 Ca antag -6.8, M1 PAM -9.9, CHRM1 agonist -1.8, CHRM1 antagonist 29.2* and CHO-K1 Ca ag 0.6.
COC(=O)[C@]12CCCCC=C1N(Cc1ccccc1)C(=O)[C@H](CC(=O)NCc1cccs1)C2 was read as CHO-K1 Ca PAM -0.6, CHO-K1 Ca antag -5.4 and CHO-K1 Ca ag 2.5.

Screening data (PubChem)
